Source: PubChem BioAssay
KCC2 mod = modulators of human KCC2 chloride dependent transport. B-score of Tl+ flux slope (higher = more flux/activation; lower = inhibition) at 10 µM. hit rate 2.2% among 190,000. AID 1456. KCC2 cells, thallium flux FluoZin-2 fluorescence;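 active means thallium flux slope and its plate-corrected score both differing from the plate sample mean at a set confidence after two filtering rounds, in either direction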;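 further: slope of fluorescence scaled to starting intensity during 10 to 20 s after thallium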
m-calpain inh = inhibitors of pig calpain II; hit rate 0.37% among 220,000; inhibition, % at 16 µM; purified calpain II, fluorogenic peptide substrate, 30 min;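 active means inhibition above about 50%, limit read from the data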
WT yeast gro inh = growth inhibition of WT yeast, mitochondrial fusion screen; mitochondrial fusion phenotypic screen, WT strain; hit rate 2.1% among 190,000; inhibition, % at 10 µM; in the data active means inhibition above about 58%; tested in S. cerevisiae
L major viab = inhibitors of Leishmania major promastigote growth | inhibition, % at 10 µM | hit rate 9% among 200,000 | Leishmania major promastigotes, resazurin fluorescence viability; in the data active means inhibition above about 50%;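 further: promastigotes grown with compound for 44 hours at 28 °C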
ROMK primary = human ROMK K+ channel modulation, primary screen; P48048; Tet-inducible ROMK, thallium flux fluorescence; actives lie on both sides; B-score at 10 µM; hit rate 2% among 130,000; AID 1918;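 active means signal ratio slope over the read window, or its plate-corrected B-score, at least 3 SD from the plate mean, either direction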;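 further: B-score of the F/F0 ratio slope over 7 to 12 s after thallium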
ROMK retest = retested hit modulating human ROMK potassium channel; ROMK thallium flux, fluorescence ratio; active compounds read low; hit rate 54% among 3,000; shares compounds with ROMK primary; normalized thallium flux (F/F0 slope) at 10 µM; AID 1917;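 active means Flux at 10 µM at least 3 SD below or above vehicle control mean in one or both replicates; inconclusive means no clear call, values can overlap the other calls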
Numbers stand for hits; - = inactive; ? = inconclusive; . = not tested or not shown. A selection: hits, their analogues and other compounds. The true share with any hit is near 12%.

SMILES	KCC2 mod	m-calpain inh	WT yeast gro inh	L major viab	ROMK primary	ROMK retest
CC1CN(c2ccc([N+](=O)[O-])c(NCCOc3ccccc3)c2)CCN1 (centres undefined)	-	-	-	100	-2.5	0.062
FC(F)(F)c1cnc(-c2cnc(-c3cccnc3)nc2)c(Cl)c1	.	-	-	-	-	.
C=CCN(CC=C)C(=O)CCc1nnc(CCc2c[nH]c3ccccc23)o1	-	-	-	-	.	.
CC1CCCCC1NC(=O)CN1C(=O)c2cccc(N)c2C1=O (centres undefined)	-	-	-	-	-3.7	0.056
COc1c(OC(C)=O)ccc(/C=N\NC(=O)c2ccc(Br)cc2)c1[N+](=O)[O-]	-	-	-	-	.	.
CC(C)OC(=O)c1c2c(n3ccccc13)C(=O)c1ccccc1C2=O	-	-	-	-	.	0.0515
COc1ccccc1S(=O)(=O)Cc1ccc(C(=O)NC2CCCCC2)o1	-	-	-	-	.	-
O=C(COC(=O)c1nc(Cl)ccc1Cl)Nc1ccc2c(c1)OCO2	-	-	-	-	-1.7	-
Cc1ccccc1-c1oc(C)c(C)[n+]1[O-]	-	-	-	-	-	.
CS(=O)(=O)c1nc(-c2ccc(F)cc2)cc(C(F)(F)F)n1	-	-	-	-	-2.6	0.058
CN(Cc1ccccc1)C(=O)c1cc2ccccc2o1	-	-	-	-	-	.
CN1CCc2c(sc3c2C(=O)NC(c2cccs2)N3)C1 (centres undefined)	.	-	-	-	.	.
C=CCNC(=S)NNC(=O)c1csc(C)c1C	-	-	-	-	.	.
O=c1c(/C=N/Nc2ccccc2)c(Sc2nnnn2-c2ccccc2)nc2ccccn12	-	-	-	-	-3.7	0.04
CC(=O)c1ccc(N(C(=O)CS(=O)CC(=O)Nc2ccc(F)cc2)C(C(=O)NC2CCCCC2)c2cccs2)cc1 (centres undefined)	-	-	-	-	-3.3	-
COc1cc(N)cc(NC(=O)c2ccncc2)c1	.	-	-	-	.	.
Cc1ccc(C)c(N2CCN(C(=O)C34CC5CC(C3)CC(n3nnc(C)n3)(C5)C4)CC2)c1	-	-	.	.	.	.
O=C(/C=C/c1ccco1)N1CCN(C/C=C/c2ccccc2)CC1	-	-	-	-	.	.
COc1ccc(CN2CCC(N(CCc3ccccc3)Cc3ccccc3)CC2)c(OC)c1	-	-	-	94.1	-3.32	0.0508
COCCN(Cc1ccccc1)C(=S)Nc1ccc(Cl)cc1	-	-	-	-	6	-
CC(=O)N1CCC(c2c[nH]c3ccccc23)CC1	-	-	.	.	.	.
CC(C)Nc1nnc(SC(C)C(=O)NCc2ccc3c(c2)OCO3)s1 (centres undefined)	-	-	-	-	1.74	-
O=S(=O)(c1ccc(-c2ccon2)s1)N1CCN(c2ccncc2)CC1	-	-	.	.	.	.
O=C(COc1cccnc1[N+](=O)[O-])NCCc1ccc(Cl)cc1Cl	-	-	-	-	-	.
Nc1nn(-c2ccccc2)c(N)c1N=Nc1ccccc1	-	-	-	-	3.1	-
SMILES	KCC2 mod	m-calpain inh	WT yeast gro inh	L major viab	ROMK primary	ROMK retest
O=C1CC(=O)C(n2cncn2)C(c2ccc(Cl)cc2)C1 (centres undefined)	-	-	-	-	.	-
O=c1c2ccccc2c(C=NCc2ccccn2)c(O)n1-c1ccccc1	-	-	-	-	.	-
CCN(CC)C(=O)CSc1nc2sc(C)c(C)c2c(=O)[nH]1	-	-	-	-	.	-
COc1ccc(OC)c(/C=c2\sc3nc(-c4cccs4)nn3c2=O)c1	.	-	-	-	.	0.062
CCN(CC)C(=O)CSc1nc2ccccc2c(=O)n1CC1CCCCC1	-	-	-	-	-	0.061
COC(=O)CSc1ccc(C#N)c(SCC(=O)OC)c1	-	-	-	-	.	.
COCCN(CCOC)C(=O)C1CCCN(S(=O)(=O)c2ccc(NC(=O)OC)cc2)C1 (centres undefined)	-	-	.	.	.	.
CC(=O)Nc1ccc(Nc2nc(Cl)nc(Nc3ccc(NC(C)=O)cc3)n2)cc1	-	-	-	-	-	.
CCOc1ccccc1N(C(=O)c1snc(C(N)=O)c1N)C(C(=O)NCCC(C)C)c1ccco1 (centres undefined)	-	-	-	-	-4.48	-
CCOC(=O)N1CCN(c2cc(=O)n(-c3ccc(Br)cc3)c(=O)[nH]2)CC1	.	-	-	-	.	.
CCCCCc1ccc(OCCC[n+]2ccccc2)c(CCCCC)c1	-	-	.	.	.	0.0602
Cc1ccc(S(=O)(=O)C(C#N)c2nc3ccccc3nc2N2CCC(C)CC2)cc1 (centres undefined)	-	-	-	-	.	0.068
CC(C)CNC(=O)c1ccc(Cl)c(N)c1	-	-	-	-	-	.
Cc1ccnc2nc(C(=O)Nc3ccc4c(c3)OCO4)nn12	-	-	-	-	-	.
O=C(CNC(=O)c1ccco1)N/N=C/c1cccs1	-	-	.	.	.	.
COC(=O)c1cccnc1NC(=S)NNC(=O)c1ccccc1	-	-	-	-	2.21	-
CCOc1cccc(NC(=O)c2cnccc2C(F)(F)F)c1	-	-	.	.	-	.
CCCCNC(=O)CN1C(=O)c2cccc(N)c2C1=O	-	-	-	-	-	0.055
Cc1cc(=O)n2ccccc2c1C#N	.	-	-	-	-	.
C=CCn1c(COc2cccc(C)c2C)nnc1SCC(=O)N1CCN(c2ccccc2)CC1	-	-	-	-	.	0.054
COc1ccc(-n2cnnc2SCC(=O)Nc2cc(C(C)(C)C)nn2-c2ccccc2)cc1	-	-	.	-	-	.
Cc1ccccc1Cn1nc(C)c(NC(=O)/C=C/c2cnn(C)c2)c1C	.	-	-	-	3.2	-
CC(=O)c1sc2nsc(SCCN3CCCC3)c2c1N	-	-	.	.	.	.
O=C(Nc1ccc(F)cc1)Nc1nnc(-c2ccncc2)s1	-	-	-	-	-2.1	-
N#C/C(=C\c1ccccc1)C(=O)N(c1ccccn1)C1CCCCC1	-	-	-	-	.	0.045
SMILES	KCC2 mod	m-calpain inh	WT yeast gro inh	L major viab	ROMK primary	ROMK retest
CC(=O)c1c(C)nc(-c2cccc([N+](=O)[O-])c2)n1O	-	-	-	-	-4.7	0.063
c1ccc(Nc2nc(CSc3ncn[nH]3)cs2)cc1	-	-	-	-	-2	-
COC(=O)c1c(NC(=O)CSc2nnc(-c3ccco3)n2Cc2ccccc2)sc(C)c1C	-	-	-	65	-3.1	0.065
CCOC(=O)C1=NN(C(=O)Cc2ccccc2)C(O)(C(C)(C)C)C1 (centres undefined)	-	-	-	-	-13	-
O=C(/C=C/c1ccc([N+](=O)[O-])cc1)N(c1ccccn1)C1CCCCC1	-	-	-	-	5.7	-
O=C(CSc1nnnn1C1CC2CCC1C2)Nc1ccnc2ccccc12 (centres undefined)	-	-	-	-	.	?
Cc1ccc2c(N)c(C#N)sc2n1	-	-	87	-	3.4	-
CC(=O)Nc1ccc(CN2CCN(C3CCCCC3)C(CCO)C2)cc1 (centres undefined)	.	-	-	-	-	.
